Measured values taken from PubChem BioAssay (Tox21).
Records with an inconclusive call do not appear. Active and inactive are the calls of the source. Unless noted, calls come from the whole dose curve.

Tests used:
[1] = Nuclear factor erythroid 2-related factor 2/antioxidant responsive element (Nrf2/ARE) small molecule agonists: qHTS cell viability counter screen in human keratinocytes (AID 1919968; active = well fitted curve in the direction sought with a large enough effect in the repeat runs; an effect the other way counts as inactive or inconclusive; note: nearly all actives have a fitted effect of over 55% in size)
How it was run: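 CellTiter-Fluor fluorescence, read 1 h after reagent, gave viability in the same wells as the ARE-luciferase assay. KeratinoSens cells (1,500/well) had 23 h compound exposure at 37 C/5% CO2 following 5 h plating.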

[2] = Nuclear factor erythroid 2-related factor 2/antioxidant responsive element (Nrf2/ARE) small molecule agonists: luciferase reporter gene qHTS assay in human keratinocytes (AID 1919969); note: nearly all actives have a fitted effect of over 35% in size; note: potency is the fitted concentration of half-maximal effect
[3] = molecular target: Gonadotropin-releasing hormone receptor (Homo sapiens) (UniProt P30968); assay: Human gonadotropin-releasing hormone receptor (GnRHR) small molecule agonists, calcium flux assay in GnRHR-HEK293 cells (AID 1920063); note: nearly all actives have a fitted effect of over 35% in size
How it was run: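 Agonist mode: compounds at 15 concentrations, in triplicate, went onto calcium dye-loaded GnRHR-HEK293 cells. Intracellular calcium was then followed as 480/540 nm fluorescence at 1 s intervals over 3 min.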

[4] = molecular target: KiSS-1 receptor (Homo sapiens) (UniProt Q969F8); assay: Human kisspeptin (KISS1R) small molecule agonists, calcium flux assay in KISS1R-HEK293 cells (AID 1920064; active = well fitted curve in the direction sought with a large enough effect in the repeat runs; an effect the other way counts as inactive or inconclusive)
How it was run: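 Agonist mode: intracellular calcium rise tracked at 1 s intervals over 3 min (480/540 nm) immediately after compound addition to dye-loaded KISS1R-HEK293 stable cells. Each compound tested at 15 concentrations in triplicate.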

[5] = G protein-coupled receptor (GPCR) small molecule agonists, calcium flux assay: HEK293 wild type cell line counter screen (AID 1920065)
How it was run: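 Calcium flux counter screen: compound added in agonist mode at 15 concentrations in triplicate to dye-loaded parental HEK293 cells. Fluorescence (480/540) read kinetically for 3 min; ATP served as positive control.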

[6] = p53 small molecule agonists, cell-based qHTS assay with human liver microsomes (AID 1963577);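 note: p53 response element beta-lactamase reporter cells with liver microsomes plus NADPH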
How it was run: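 In this qHTS, p53 response-element beta-lactamase cells receive test compound together with a microsome/NADPH activating system (0.5 mg/mL final each) and are incubated 16 h at 37 C before LiveBLAzer fluorescence detection.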

[7] = p53 small molecule agonists, cell-based qHTS assay with rat liver microsomes (AID 1963578)
How it was run: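 Agonist mode in p53RE-bla reporter cells, with compounds co-incubated 16 h at 37 C alongside 0.5 mg/mL rat liver microsomes and 0.5 mg/mL NADPH (final), followed by a 2 h LiveBLAzer detection step.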

[8] = p53 small molecule agonists, cell-based qHTS assay with human liver microsomes: qHTS cell viability counter screen (AID 1963579); note: nearly all actives have a fitted effect of over 45% in size
How it was run: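 Metabolically activated exposure: compounds, human liver microsomes and NADPH (0.5 mg/mL final apiece) were added to p53RE-bla cells seeded 5 h earlier, left 16 h at 37 C, and then assessed for viability by CellTiter-Glo luminescence.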

[9] = p53 small molecule agonists, cell-based qHTS assay with rat liver microsomes: qHTS cell viability counter screen (AID 1963580); note: nearly all actives have a fitted effect of over 45% in size
How it was run: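 Cytotoxicity counter screen: intracellular ATP read by CellTiter-Glo luminescence in the p53 reporter wells. HCT-116 p53RE-bla cells were treated for 16 h at 37 C alongside rat liver microsomes and NADPH, each 0.5 mg/mL final.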

[10] = p53 small molecule agonists, cell-based qHTS assay: qHTS cell viability counter screen (AID 1963581); note: nearly all actives have a fitted effect of over 45% in size; note: potency is the fitted concentration of half-maximal effect
How it was run: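 Counter screen read by CellTiter-Glo luminescence (ATP content, 30 min at room temperature), run in the same wells as the beta-lactamase reporter read. HCT-116 p53RE-bla cells saw compounds for 16 h at 37 C.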

[11] = p53 small molecule agonists, cell-based qHTS assay (AID 1963582; active = well fitted activation curve with a large enough effect in the signal ratio in the repeat runs, not every such curve was filed as active; the % refers to the signal ratio; note: potency is the fitted concentration of half-maximal effect)
How it was run: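 Read-out is beta-lactamase FRET fluorescence after 2 h at room temperature with LiveBLAzer B/G substrate. p53 response element-bla cells were treated 16 h at 37 C with compounds in DMSO, added 5 h after seeding.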

[12] = molecular target: 5-hydroxytryptamine receptor 2A (Homo sapiens) (UniProt P28223); assay: 5-hydroxytryptamine receptor 2A (HTR2A) small molecule antagonists, cell-based qHTS assay (AID 1963586); note: nearly all actives have a fitted effect of over 45% in size; note: potency is the fitted concentration of half-maximal effect
How it was run: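 CHO cells stably expressing human HTR2A were plated for 18 h at 37 C, then loaded with calcium dye for 1 h. Compounds were preincubated 5 min at room temperature before DOI (4 nM solution) was added. Kinetic fluorescence was read for 3 min.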

[13] = molecular target: 5-hydroxytryptamine receptor 2A (Homo sapiens) (UniProt P28223); assay: 5-hydroxytryptamine receptor 2A (HTR2A) small molecule agonists, cell-based qHTS assay (AID 1963587); note: nearly all actives have a fitted effect of over 30% in size
How it was run: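 Kinetic calcium-flux fluorescence (2 min, 1 sec intervals) after compound addition in agonist mode. HTR2A-CHO cells were cultured 18 h, then dye-loaded 1 h at 37 C.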

[14] = molecular target: Muscarinic acetylcholine receptor M1 (Homo sapiens) (UniProt P11229); assay: Cholinergic receptor muscarinic 1 (CHRM1) small molecule antagonists, cell-based qHTS assay (AID 1963588); note: nearly all actives have a fitted effect of over 40% in size; note: potency is the fitted concentration of half-maximal effect
How it was run: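 Compounds were tested at 15 concentrations in three independent runs. Dye-loaded CHRM1-CHO cells were exposed 5 min at room temperature before stimulation by acetylcholine added at 50nM. Intracellular calcium was read kinetically on FDSS for 3 min.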

[15] = molecular target: Muscarinic acetylcholine receptor M1 (Homo sapiens) (UniProt P11229); assay: Cholinergic receptor muscarinic 1 (CHRM1) small molecule agonists, cell-based qHTS assay (AID 1963589); note: nearly all actives have a fitted effect of over 35% in size
How it was run: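 Agonist-mode calcium-flux screen: compounds at 15 concentrations, three independent runs, were pin-transferred onto dye-loaded human CHRM1-CHO cells. Fluorescence was then recorded kinetically every second over minutes.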

[16] = cAMP Responsive Elements (CRE) small molecule agonists, cell-based qHTS assay (AID 1963590)
How it was run: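 Agonist mode: compound added to CRE-bla HEK 293T cells (2,000/well, 18 h after plating) for 3 h at 37 C/5% CO2. Reporter activity detected via FRET beta-lactamase substrate, 2 h room-temperature loading.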

[17] = molecular target: D(2) dopamine receptor (Homo sapiens) (UniProt P14416); assay: Dopamine D2 receptor (DRD2) small molecule agonists, cell-based qHTS assay (AID 1963594); note: nearly all actives have a fitted effect of over 35% in size; note: potency is the fitted concentration of half-maximal effect
How it was run: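 cAMP accumulation in DRD2-HEK293 cells measured by HTRF after 1 h detection; compounds added 10 min before NKH477 (200nM […]) forskolin-analogue stimulation, 30 min at room temperature, with Ro20-1724 present at 0.1 mM final.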

[18] = molecular target: D(2) dopamine receptor (Homo sapiens) (UniProt P14416); assay: Dopamine D2 receptor (DRD2) small molecule antagonists, cell-based qHTS assay (AID 1963595; active = well fitted inhibition curve with a large enough effect in the signal ratio in the repeat runs, with a control signal flat; the % refers to the signal ratio)
How it was run: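 HEK293 cells stably expressing DRD2, preincubated with 0.1 mM Ro20-1724 and compounds 10 min, were stimulated with 200 nM NKH477 plus 12 nM quinpirole for 30 min at room temperature; cAMP measured by HTRF (665/620 nm).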

[19] = cAMP Responsive Elements (CRE) small molecule antagonists, cell-based qHTS assay (AID 1963591; active = well fitted inhibition curve with a large enough effect in the signal ratio in the repeat runs, not every such curve was filed as active; the % refers to the signal ratio)
How it was run: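 Antagonist mode: compounds are added alongside the adenylyl cyclase activator NKH477 (0.25 uM final) to CRE-bla HEK293T cells for 3 h. LiveBLAzer FRET substrate, 2 h at room temperature, reports bla expression.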

[20] = molecular target: Beta-2 adrenergic receptor (Homo sapiens) (UniProt P07550); assay: Adrenergic beta2 receptor (ADRB2) small molecule antagonists, cell-based qHTS assay (AID 1963592); note: series mostly up to about 92 µM; nearly all actives have a fitted effect of over 50% in size
How it was run: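 Assay format: CHO-ADRB2 cells, 18-20hr seeding at 37C/5% CO2, then compound plus 1nM isoproterenol agonist mix for 0.5hr RT. Homogeneous time-resolved fluorescence cAMP detection after 1hr, expressed as 665/615 nm ratio.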

Measured: Potency

Chain of Beta-2 adrenergic receptor (Homo sapiens) (P07550 whole entry, looked up): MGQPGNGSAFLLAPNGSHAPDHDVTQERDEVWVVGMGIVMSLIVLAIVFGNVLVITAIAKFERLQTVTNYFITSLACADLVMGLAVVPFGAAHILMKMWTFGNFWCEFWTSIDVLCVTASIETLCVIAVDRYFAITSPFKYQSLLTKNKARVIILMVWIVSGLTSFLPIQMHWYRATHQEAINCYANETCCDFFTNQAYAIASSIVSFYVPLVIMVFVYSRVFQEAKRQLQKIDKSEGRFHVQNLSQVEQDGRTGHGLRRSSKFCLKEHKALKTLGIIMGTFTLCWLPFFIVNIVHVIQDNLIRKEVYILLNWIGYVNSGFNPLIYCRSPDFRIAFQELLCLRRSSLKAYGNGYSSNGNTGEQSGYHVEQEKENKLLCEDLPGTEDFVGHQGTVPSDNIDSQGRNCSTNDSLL
Chain of KiSS-1 receptor (Homo sapiens) (Q969F8 whole entry, looked up): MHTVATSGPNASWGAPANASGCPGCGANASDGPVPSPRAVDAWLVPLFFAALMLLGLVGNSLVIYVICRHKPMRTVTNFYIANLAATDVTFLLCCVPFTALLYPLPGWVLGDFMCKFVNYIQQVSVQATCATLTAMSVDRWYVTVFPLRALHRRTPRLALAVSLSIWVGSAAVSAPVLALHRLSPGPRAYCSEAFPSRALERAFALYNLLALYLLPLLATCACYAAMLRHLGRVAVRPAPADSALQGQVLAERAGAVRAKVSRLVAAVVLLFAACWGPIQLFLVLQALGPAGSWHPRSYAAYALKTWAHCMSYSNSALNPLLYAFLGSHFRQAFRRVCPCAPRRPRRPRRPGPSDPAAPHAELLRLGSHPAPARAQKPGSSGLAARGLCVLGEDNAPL
Chain of 5-hydroxytryptamine receptor 2A (Homo sapiens) (P28223 whole entry, looked up): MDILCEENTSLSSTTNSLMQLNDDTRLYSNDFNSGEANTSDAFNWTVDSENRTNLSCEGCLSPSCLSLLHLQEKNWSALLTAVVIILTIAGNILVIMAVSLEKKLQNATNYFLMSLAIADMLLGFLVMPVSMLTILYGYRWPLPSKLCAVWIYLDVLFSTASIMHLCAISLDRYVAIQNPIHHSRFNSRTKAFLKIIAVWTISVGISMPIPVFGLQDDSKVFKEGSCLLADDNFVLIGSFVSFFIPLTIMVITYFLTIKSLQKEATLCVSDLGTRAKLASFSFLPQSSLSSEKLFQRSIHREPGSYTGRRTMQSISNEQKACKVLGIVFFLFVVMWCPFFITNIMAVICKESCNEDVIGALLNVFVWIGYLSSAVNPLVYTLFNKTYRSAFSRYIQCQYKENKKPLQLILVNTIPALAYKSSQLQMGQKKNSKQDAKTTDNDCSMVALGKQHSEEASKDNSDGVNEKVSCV
Chain of Gonadotropin-releasing hormone receptor (Homo sapiens) (P30968 whole entry, looked up): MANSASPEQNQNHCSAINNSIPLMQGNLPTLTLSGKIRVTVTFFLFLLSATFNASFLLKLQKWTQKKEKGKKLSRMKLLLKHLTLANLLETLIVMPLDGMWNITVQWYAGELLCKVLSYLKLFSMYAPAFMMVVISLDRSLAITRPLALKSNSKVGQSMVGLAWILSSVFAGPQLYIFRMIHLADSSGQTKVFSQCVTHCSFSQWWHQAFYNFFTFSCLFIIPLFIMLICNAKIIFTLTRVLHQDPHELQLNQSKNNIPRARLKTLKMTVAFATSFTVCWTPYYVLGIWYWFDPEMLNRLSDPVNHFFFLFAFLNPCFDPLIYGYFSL
Chain of D(2) dopamine receptor (Homo sapiens) (P14416 whole entry, looked up): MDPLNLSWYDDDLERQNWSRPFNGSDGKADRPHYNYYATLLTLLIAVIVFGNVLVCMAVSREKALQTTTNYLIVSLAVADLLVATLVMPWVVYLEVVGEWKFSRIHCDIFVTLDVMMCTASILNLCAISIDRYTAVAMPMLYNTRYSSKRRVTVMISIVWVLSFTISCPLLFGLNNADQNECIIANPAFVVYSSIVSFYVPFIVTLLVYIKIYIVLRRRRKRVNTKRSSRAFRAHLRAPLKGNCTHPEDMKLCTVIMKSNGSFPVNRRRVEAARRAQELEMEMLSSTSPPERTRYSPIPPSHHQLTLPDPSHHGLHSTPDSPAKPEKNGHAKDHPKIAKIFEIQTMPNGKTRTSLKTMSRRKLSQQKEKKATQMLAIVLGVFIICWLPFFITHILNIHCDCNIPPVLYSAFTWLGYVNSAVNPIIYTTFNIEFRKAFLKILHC
Chain of Muscarinic acetylcholine receptor M1 (Homo sapiens) (P11229 whole entry, looked up): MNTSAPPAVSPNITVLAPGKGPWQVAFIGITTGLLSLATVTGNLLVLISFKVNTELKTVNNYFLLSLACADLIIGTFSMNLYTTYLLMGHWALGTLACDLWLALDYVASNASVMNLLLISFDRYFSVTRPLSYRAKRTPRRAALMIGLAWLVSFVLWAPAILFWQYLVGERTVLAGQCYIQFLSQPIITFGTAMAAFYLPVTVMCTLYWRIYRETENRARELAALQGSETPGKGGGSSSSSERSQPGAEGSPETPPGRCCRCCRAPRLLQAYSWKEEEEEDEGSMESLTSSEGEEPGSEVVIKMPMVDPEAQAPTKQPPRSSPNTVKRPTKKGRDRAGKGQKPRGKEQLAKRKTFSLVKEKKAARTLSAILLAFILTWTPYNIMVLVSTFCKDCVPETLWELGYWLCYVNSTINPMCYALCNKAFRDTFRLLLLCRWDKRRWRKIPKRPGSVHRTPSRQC

N=c1ccn2c(n1)O[C@H]1[C@H](O)[C@@H](CO)O[C@H]12
active: [11] 1450 nM
not listed: [19] | [20]
inactive: all other assays above

O=C1c2cccc(O)c2C(=O)c2c(O)cc(CO)cc21
active: [2] 13700 nM
not listed: [16]
inactive: all other assays above

CN1Cc2cc(C(=O)N3CCC(C4CCNCC4)CC3)ccc2NC(CC(=O)O)C1=O (stereo not given)
active: [14] 1300 nM
not listed: [16]
inactive: all other assays above

COc1cc2c(cc1OC)C(=O)C(CC1CCN(Cc3ccccc3)CC1)C2 (stereo not given)
not listed: [18] | [19] | [20]
inactive: all other assays above

CCN(Cc1c(F)cccc1Cl)c1c([N+](=O)[O-])cc(C(F)(F)F)cc1[N+](=O)[O-]
active: [2] 15400 nM | [10] 25700 nM
not listed: [16]
inactive: all other assays above

CC(C)C[C@@H]1[C@H](c2ccccc2)OC(=O)N1CCCN1CCCCCC1
active: [12] 2590 nM
not listed: [16]
inactive: all other assays above

CCCCC(CC)COC(=O)COc1ccc(Cl)cc1Cl (stereo not given)
not listed: [16] | [18]
inactive: all other assays above

O=C(O)c1cc(Cl)cc([N+](=O)[O-])c1Cl
not listed: [16]
inactive: all other assays above

CC(C)Nc1cccnc1N1CCN(C(=O)c2cc3cc(NS(C)(=O)=O)ccc3[nH]2)CC1
not listed: [17] | [19]
inactive: all other assays above

SCCCCCCCCS
not listed: [19] | [20]
inactive: all other assays above

CCCCCCCCC(=O)Cl
not listed: [16] | [18]
inactive: all other assays above

CCOC(=O)C(C)(C)C
not listed: [19] | [20]
inactive: all other assays above

COc1cc(OC)nc(NC(=O)NS(=O)(=O)Nc2ccccc2C(=O)N(C)C)n1
not listed: [16] | [18] | [20]
inactive: all other assays above

O=C1CCCc2c(O)cccc21
active: [14] 163 nM
not listed: [15]
inactive: all other assays above

COC(C)(OC)OC
not listed: [16] | [19]
inactive: all other assays above

CC(C)c1cc(C(C)C)cc(C(C)C)c1
not listed: [16] | [20]
inactive: all other assays above

Cc1ccc(N)nc1
not listed: [15]
inactive: all other assays above

CCCn1cnc2c1c(=O)n(CCCCC(C)=O)c(=O)n2C
not listed: [16] | [19]
inactive: all other assays above

CC(=O)Nc1ccc(S(N)(=O)=O)cc1
not listed: [15] | [17]
inactive: all other assays above

CCC(CC)(CC(=O)Nc1cccc(/C=C/c2nc(C3CCC3)cs2)c1)C(=O)O
not listed: [16] | [19]
inactive: all other assays above

CC1(C)CCC(C)(C)c2cc(NC(=O)c3ccc(C(=O)O)cc3)ccc21
active: [17] 1060 nM
not listed: [16] | [19]
inactive: all other assays above

CCC(CO)(CO)[N+](=O)[O-]
not listed: [15] | [17] | [18]
inactive: all other assays above

Cc1ccnc(N)c1
not listed: [15] | [18]
inactive: all other assays above

CSSc1ccoc1C
not listed: [15]
inactive: all other assays above

CCCCCN(CCCOC)C(=O)C(CCC(=O)O)NC(=O)c1ccc(Cl)c(Cl)c1 (stereo not given)
not listed: [16] | [19]
inactive: all other assays above

Nc1ccc(C(=O)N2CC3CC(CN(Cc4ccccc4)C3)C2)cc1
active: [14] 1830 nM
not listed: [16] | [19]
inactive: all other assays above

CCCCCCOC(=O)CCC
not listed: [15]
inactive: all other assays above

CCOC(=O)COc1ccc(C)cc1
not listed: [16] | [19]
inactive: all other assays above

COc1cc2nc(Cl)nc(N)c2cc1OC
not listed: [16] | [17] | [19]
inactive: all other assays above

O=c1[nH]c(=O)n([C@H]2O[C@H](CO)[C@@H](O)[C@@H]2O)cc1/C=C\Br
not listed: [16] | [20]
inactive: all other assays above
